Results from PubChem BioAssay AID623877 (Johns Hopkins Ion Channel Center, 2012).
Screen size: about 340,000 compounds; about 1,000 (0.29%) were called active.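 How the source made its calls: active means fluorescence-ratio B-score plate-corrected deviation score at least 3 library SD below zero, with starting fluorescence score within 5 deviations; inactive means the rest.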 The full list was thinned out, with actives kept by preference.

Each compound was assayed against Anoctamin-1 (Mus musculus) (UniProt Q8BHY3) (assay: mouse ANO1 channel activation – cell-based, HTS, primary screen (AID 623877;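 on B-score: channel opened by trigger with iodide after compound preincubation; score built on the fluorescence ratio of max minus min over baseline; more negative score means more quench and so TMEM16A activation or potentiation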)). Settings: HEK293 TMEM16A/YFP-H148Q/I152L, iodide quench fluorescence, at 10 µM; stronger effect = lower value.
Chain of Anoctamin-1 (Mus musculus) (Q8BHY3 whole entry, looked up): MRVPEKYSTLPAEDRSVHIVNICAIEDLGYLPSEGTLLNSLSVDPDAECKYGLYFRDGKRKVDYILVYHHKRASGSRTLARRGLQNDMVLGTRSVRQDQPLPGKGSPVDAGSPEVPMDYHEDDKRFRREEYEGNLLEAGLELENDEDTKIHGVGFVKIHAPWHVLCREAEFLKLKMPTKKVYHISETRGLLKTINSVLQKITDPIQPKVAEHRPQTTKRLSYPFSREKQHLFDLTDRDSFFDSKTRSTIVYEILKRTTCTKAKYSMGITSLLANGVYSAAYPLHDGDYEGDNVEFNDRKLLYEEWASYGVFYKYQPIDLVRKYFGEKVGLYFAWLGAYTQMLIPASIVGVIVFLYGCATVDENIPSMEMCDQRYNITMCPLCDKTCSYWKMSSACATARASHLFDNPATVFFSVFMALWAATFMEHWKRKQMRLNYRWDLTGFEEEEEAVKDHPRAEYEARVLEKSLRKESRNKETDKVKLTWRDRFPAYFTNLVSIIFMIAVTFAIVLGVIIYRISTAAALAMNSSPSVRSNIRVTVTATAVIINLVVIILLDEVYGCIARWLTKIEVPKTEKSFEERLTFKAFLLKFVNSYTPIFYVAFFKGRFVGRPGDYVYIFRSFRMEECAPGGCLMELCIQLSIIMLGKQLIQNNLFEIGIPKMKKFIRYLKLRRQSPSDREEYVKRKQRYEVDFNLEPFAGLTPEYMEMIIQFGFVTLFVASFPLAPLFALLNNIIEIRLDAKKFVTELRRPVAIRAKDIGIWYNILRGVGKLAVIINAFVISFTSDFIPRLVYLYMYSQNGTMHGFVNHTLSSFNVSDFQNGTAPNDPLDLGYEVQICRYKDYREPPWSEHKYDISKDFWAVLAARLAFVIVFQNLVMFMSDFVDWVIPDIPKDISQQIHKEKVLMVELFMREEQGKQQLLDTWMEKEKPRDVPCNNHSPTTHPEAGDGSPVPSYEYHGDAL

| Compound | B-score |
| --- | --- |
| Nn1c(SCC(=O)NC2CCCc3ccccc32)nnc1C1CC1 (centres undefined) | inactive |
| COCCNC(=O)CSc1nc2c(n1-c1ccccc1)CCCC2 | inactive |
| COc1ccc(COC(=O)NC(C(=O)O)c2ccccc2)cc1 (centres undefined) | -15.7 (active) |
| CC(=O)C[C@H](O)CC(=O)[C@@H]1OC(=O)[C@@H](C)C/C=C\Cc2ccccc21 | inactive |
| COc1ccc(N(CCC(=O)NCCc2ccccc2)S(=O)(=O)c2ccc(C)cc2C)cc1 | inactive |
| CCN(CC)S(=O)(=O)c1ccc(NC(=O)c2cnc(C)cn2)cc1 | inactive |
| O=C(NNC(=S)NC(=O)c1cn(-c2ccccc2)nc1-c1ccccc1)c1ccncc1 | -5.25 (active) |
| CCC(C)n1[nH]c(=O)c2c(C)cc(C)nc21 (centres undefined) | -6.98 (active) |
| CCC(C)n1[nH]c(=O)cc1N (centres undefined) | inactive |
| CCCCNCc1ccc(SC)cc1 | inactive |
| C#CCOCCOCCOCCNc1nc(N2CCN(C(=O)[C@H](C(C)C)n3cc(CCO)nn3)CC2)nc(N2CCN(C(=O)[C@H]([C@@H](C)CC)n3cc(CCCN=C(N)N)nn3)CC2)n1 | inactive |
| Cc1cc2c(cc1C)N(C(=O)CN1C(=O)c3ccccc3C1=O)C(C)(C)c1ssc(=S)c1-2 | -9.51 (active) |
| COc1ccc(NC(=S)Nc2ccc(S(N)(=O)=O)cc2)c(C)c1 | -4.58 (active) |
| O=C(O)c1cccc2c1C(=O)N(C1CCCCC1)C2 | inactive |
| Cc1cccc(CC(=O)Nc2c3c(nn2-c2cccc(Cl)c2)CS(=O)C3)c1 (centres undefined) | inactive |
| NC(=O)C1CCN(C(=O)c2cn(-c3ccccc3)nc2-c2cccnc2)CC1 | inactive |
| COc1ccc(CNC(=O)CN(Cc2ccc(Cl)cc2)S(C)(=O)=O)cc1 | inactive |
| COc1ccc(NC(=O)C2C3C=CC(C3)C2C(=O)NCc2ccccn2)c(OC)c1 (centres undefined) | inactive |
| C[C@H](NC(=O)c1nc[nH]c1C(=O)N[C@@H](C)C(=O)OC(C)(C)C)C(=O)OC(C)(C)C | inactive |
| O=C(CCNC(=O)c1ccc([N+](=O)[O-])cc1)NC1CCCCC1 | inactive |
| CCn1ccnc1CN(C)Cc1nc(-c2ccc3c(c2)OCO3)no1 | inactive |
| Cc1ccc(OCCCC(=O)Nc2ccc3c(c2)OCCO3)cc1 | inactive |
| S=c1nc2ccccc2c2nc(-c3cccnc3)[nH]n12 | inactive |
| CCn1c(SCC(=O)Nc2ccc3c(c2)OCCO3)nnc1C(C)C | inactive |
| CC(C)N(Cc1nnc(-c2ccc(Cl)cc2)o1)C(=O)C1=COCCO1 | inactive |

| Compound | B-score |
| --- | --- |
| CC(=O)OCC(COC(C)=O)OC(C)=O | inactive |
| CC(=O)Oc1ccc(OC(C)=O)c2c1C1C=CC2CC1 | inactive |
| Nc1c(Cl)cc(-c2csc(N3CCCC3c3nc4cc(Cl)c(Cl)cc4n3CCOCCO)n2)cc1Cl (centres undefined) | inactive |
| NS(=O)(=O)c1ccc(NC(=O)COC(=O)c2c3c(nc4ccccc24)/C(=C\c2ccc4c(c2)OCO4)CCC3)cc1 | inactive |
| COc1ccccc1N1CCN(CC(=O)Nc2ccnn2C2CCCC2)CC1 | inactive |
| Cc1nc2cccnc2nc1C | inactive |
| C#CCOCCOCCOCCNc1nc(N2CCN(C(=O)CCCCCCCCCCNC(=O)[C@H](CCCCN)n3cc(C)nn3)CC2)nc(N2CCN(C(=O)CCCCCCCCCCNC(=O)[C@H](CO)n3cc(CCCSC)nn3)CC2)n1 | -13.2 (active) |
| C=CC[C@H](CC(=O)OC(C)(C)C)C(=O)OC[C@H]1CCCN1C(=O)[C@H](CC=C)CC(=O)N(CCO)Cc1ccccc1 | -5.89 (active) |
| CCn1c(SCC(=O)Nc2ccc3c(c2)OCCO3)nnc1-c1ccncc1 | inactive |
| Nc1nc(NC(=O)/C=C/c2ccccc2)nn1-c1ccccc1 | inactive |
| CCc1cccc(NC(=O)COC(=O)C2CCN(c3ccc(C(F)(F)F)cn3)CC2)c1 | inactive |
| Cc1ccc(-c2csc(C(C#N)=C(O)CN3CCN(C(=O)c4ccco4)CC3)n2)cc1 | inactive |
| COc1ccc(Cl)cc1NC(=O)Cn1nc(-c2ccc(C)cc2)n(C)c1=S | inactive |
| C=CC(COCc1ccccc1)N(CC(=O)OC)S(=O)(=O)c1cc(Br)ccc1OC (centres undefined) | inactive |
| O=C1C(=O)N(c2ccccc2)c2ccccc21 | inactive |
| C=CC[C@H](CC(=O)N(CCO)Cc1ccccc1)C(=O)N[C@@H](COC(=O)[C@@H](CC=C)Cc1ccc(F)cc1)Cc1ccccc1 | inactive |
| Cc1cnc(CN(C)C(=O)CC2C(=O)NCCN2Cc2cccc(F)c2F)[nH]1 (centres undefined) | inactive |
| Nc1ncnc2c1cnn2C1CC(O)C(CO)O1 (centres undefined) | inactive |
| CC(=O)c1cc(NC(=O)c2ccccc2)c(=O)oc1/C=C/N(C)C | -6.65 (active) |
| COc1ccc(Cn2c(O)c(/C=C3/C=CC=N3)c(=O)[nH]c2=O)cc1 | -5.62 (active) |
| CC(C)N(Cc1ccccc1)C(=S)Nc1ccc(OC(F)F)cc1 | inactive |
| CC(C)CCN1CCN(C/C=C/c2ccco2)CC1CCO (centres undefined) | -7.6 (active) |
| O=[N+]([O-])c1ccc(NS(=O)(=O)c2ccccc2)c(Cl)c1 | inactive |
| Cc1cc(S(=O)(=O)NCC(C)C)ccc1OCC(=O)NC1CC1 | inactive |
| CCOC(=O)CNC(=O)CN1C(=O)CCSc2ccccc21 | inactive |

| Compound | B-score |
| --- | --- |
| Cc1ccc(-c2nn(-c3ccccc3)cc2C(=O)NC2CCC(O)CC2)cc1 (centres undefined) | inactive |
| COc1ccc(-c2cc(C(=O)N3CCN(c4ccc(F)cc4)CC3)no2)cc1 | inactive |
| CC(=O)Nc1ccc(S(=O)(=O)NC(C)C(=O)OCC(=O)NC2CCCC2)cc1 (centres undefined) | inactive |
| C#CCOCCOCCOCCNc1nc(N2CCN(C(=O)Cn3cc(CCO)nn3)CC2)nc(N2CCN(C(=O)[C@H](CCCCN)n3cc(CCCC)nn3)CC2)n1 | inactive |
| COc1ccc(NC(=O)Cn2nnc(C(=O)NCCc3ccc(OC)c(OC)c3)c2N)cc1 | inactive |
| COc1ccc(N2CCN(C(=S)Nc3ccc(S(N)(=O)=O)cc3)CC2)cc1 | inactive |
| Cn1c(=O)n(C)c2cc(S(=O)(=O)N3CCCc4ccccc43)ccc21 | inactive |
| CCc1ccc(-c2cc(C)no2)cc1S(=O)(=O)NCCc1ccc(S(N)(=O)=O)cc1 | -4.67 (active) |
| O=C(CSc1nncs1)NC1CCCc2ccccc21 (centres undefined) | inactive |
| CCN(CCCCOC(=O)c1ccc(OC)c(OC)c1)C(C)Cc1ccc(OC)cc1 (centres undefined) | -9 (active) |
| O=C(NCc1ccco1)C1CCCN(S(=O)(=O)c2ccccc2)C1 (centres undefined) | inactive |
| COc1ccc(S(=O)(=O)N2CCCCCC2)cc1C(=O)N(C)Cc1cccc(OC)c1OC | -5.67 (active) |
| O=C1c2ccccc2S(=O)(=O)c2cc(N3CCN(c4ccccn4)CC3)ccc21 | -5.73 (active) |
| O=C(Cc1ccc(Br)cc1)NCCN1CCOCC1 | inactive |
| COc1ccc(CNC(=O)c2nnn(CC(=O)Nc3cc(C)cc(C)c3)c2N)cc1 | inactive |
| Cc1cc(C)n2nc(C(=O)NC(C)(C)C)nc2n1 | -4.58 (active) |
| COC1=C/C(=C/c2c(N)n3nc(CC(=O)N4CCOCC4)sc3nc2=O)C=CC1=O | -12.3 (active) |
| Cc1ccc(CSCC(=O)N(C)CC(=O)Nc2ccc(C)cc2)cc1 | inactive |
| COc1ccc(/C=C/CN2CCN(Cc3ccc(C)cc3)C(CCO)C2)cc1 (centres undefined) | inactive |
| O=C(NCc1ccco1)C1CCCN(S(=O)(=O)c2cnc[nH]2)C1 (centres undefined) | -16.8 (active) |
| COc1ccc(C(CCN(Cc2ccc(OC)c(OC)c2)C(=O)CCl)c2ccccc2)cc1 (centres undefined) | inactive |
| CCC(C)NC(=O)CCCc1ccccc1 (centres undefined) | inactive |
| C=CCCN(Cc1ccccc1)S(=O)(=O)c1ccccc1Br | inactive |
| CN(c1ccc(OCC(=O)OCC(=O)Nc2cccc([N+](=O)[O-])c2)cc1)S(=O)(=O)c1ccc(F)cc1 | inactive |
| COCC1CCCN(Cc2nc(-c3ccc4c(c3)OCO4)no2)C1 (centres undefined) | inactive |

| Compound | B-score |
| --- | --- |
| Cc1ccccc1-n1c(SCC(=O)NCc2cccs2)nnc1-c1ccncc1 | -9.87 (active) |
| O=c1[nH]c(=S)[nH]c(O)c1/C=C1\C=Nc2ccccc21 | inactive |
| Cc1ccc(C(=O)NC(=S)NCc2cccnc2)cc1 | inactive |
| OCC(O)C1OCOC(C(O)CO)C1O (centres undefined) | inactive |
| CCn1c(SCC(=O)Nc2ccccc2F)nc2c(c1=O)SC(C)C2 (centres undefined) | inactive |
| O=C(C(Cl)Cl)N1CCN(c2ccccn2)CC1 | inactive |
| Cc1ccc(CCNC(=O)C2CCN(S(=O)(=O)N3CCCC3)CC2)cc1 | inactive |
| CCN1CCN(C(=O)C2CCCN(S(=O)(=O)c3ccc(OC)c(OC)c3)C2)CC1 (centres undefined) | inactive |
| O=C(Oc1ccccc1)Oc1ccc2c(c1)oc(=O)c1ccccc12 | inactive |
| CCCOc1ccc(Cn2c(O)cc(=O)[nH]c2=O)cc1 | inactive |
| CCNC(=O)NC(=O)C(C)OC(=O)c1cc(S(=O)(=O)N2CCCCCC2)ccc1OC (centres undefined) | inactive |
| Cc1ccc(S(=O)(=O)N2CCOCC2)cc1C(=O)Nc1ccccc1N1CCCC1 | inactive |
| O=C(OCC(=O)N1CCN(C(=O)c2ccco2)CC1)c1cccc(O)c1 | inactive |
| C=CCSc1nnc(N2C(=O)C(O)=C(C(=O)c3ccco3)C2c2ccc(F)cc2)s1 (centres undefined) | -5.81 (active) |
| Cc1ccc2c(c1)C(c1ccccc1)N(C(=O)c1ccc(S(=O)(=O)N3CCOCC3)cc1)CC(=O)N2 (centres undefined) | inactive |
| CCn1c(Cc2ccccc2)nnc1SCc1nc2ccccc2c(=O)[nH]1 | inactive |
| O=C(CN1CCN(S(=O)(=O)c2cccc(Cl)c2)CC1)N1CCCCC1 | inactive |
| COc1ccc(CCCc2nnc(SCc3nc4ccccc4c(=O)[nH]3)n2C)cc1 | inactive |
| O=C(COC(=O)c1cc[n+]([O-])cc1)Nc1ccc(Cl)c(C(F)(F)F)c1 | inactive |
| CCOc1ccc(N(CC(=O)NC2CCCCCC2)S(=O)(=O)c2c(C)[nH]c(=O)[nH]c2=O)cc1 | inactive |
| COc1cc(C)c(C)cc1S(=O)(=O)N1CCCc2ccccc21 | -10.8 (active) |
| COc1ccc(N=C2C=CC(=O)O2)cc1 | inactive |
| CCOc1cc(C(=O)N(Cc2ccccc2)c2ccc(C)cc2)ccc1OCC(=O)N1CCOCC1 | inactive |
| NC(=O)c1ccc(NC(=O)COC(=O)c2c3c(nc4ccccc24)/C(=C\c2ccc4c(c2)OCO4)CCC3)cc1 | -6.02 (active) |
